For orientation: AC50 means the concentration giving half of the maximal activity seen.

Structures are written as SMILES. Out of some 16,000 compounds screened, about 5,700 (36%) were called active. Not shown: some 24% with an inconclusive outcome. The list shows a part of the results. A number with no mark means an inactive call. The call rests on the fitted dose curve; in most records, active means well fitted curve in the direction sought with a large enough effect; inconclusive means small, poorly fitted or top-dose-only effect, or effect the other way; inactive means no such curve, though single readings can be large or run the other way.
On the % scale 0 is the no-effect control and ±100 the full control effect.

The target in this assay is Cytochrome P450 1A2 (Homo sapiens) (UniProt P05177). In words: Cytochrome panel assay with activity outcomes. To be noted: recombinant CYP, pro-luciferin dealkylation, luminescence, p450-cyp1a2; series mostly up to 57.1 µM.
Cytochrome P450 1A2 (Homo sapiens), sequence (P05177 whole entry, looked up): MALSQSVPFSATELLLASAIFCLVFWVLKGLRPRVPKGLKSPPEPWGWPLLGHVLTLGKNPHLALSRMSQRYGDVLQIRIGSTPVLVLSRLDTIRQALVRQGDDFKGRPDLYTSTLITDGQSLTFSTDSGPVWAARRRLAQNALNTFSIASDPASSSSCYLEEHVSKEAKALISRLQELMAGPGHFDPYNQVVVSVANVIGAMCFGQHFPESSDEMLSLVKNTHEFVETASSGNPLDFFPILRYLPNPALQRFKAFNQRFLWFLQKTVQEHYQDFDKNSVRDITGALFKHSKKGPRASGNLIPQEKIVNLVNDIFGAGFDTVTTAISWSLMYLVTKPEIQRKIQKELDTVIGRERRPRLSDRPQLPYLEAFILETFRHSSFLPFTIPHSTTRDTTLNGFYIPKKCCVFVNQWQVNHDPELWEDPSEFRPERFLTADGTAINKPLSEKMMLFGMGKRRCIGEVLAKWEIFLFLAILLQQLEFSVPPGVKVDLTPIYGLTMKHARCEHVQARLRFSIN
`CN(C)c1ccc(-c2cncnc2N(C)Cc2ccco2)cc1`: the AC50 was 631 nM (active).
Still for that read-out and setting: with `CN(CCCNC(=O)c1cccn2c(=O)c3ccccc3nc12)Cc1ccccc1` the figure was 14100 nM (active); with `CCCn1c(-c2ccccc2)nc2c(=O)n(C)c(=O)[nH]c21`, “inactive”; with `N#Cc1cc(-c2ccc(Cl)cc2)cnc1Sc1ccccc1`, 398 nM (active).
In the case of `S=C1SCN(C2CCCCCCCCCCC2)CN1C1CCCCCCCCCCC1`, the activity, negative = inhibition was -14.7% [at 2.29 µM].
As for `CC[C@H](CO)NCCN[C@@H](CC)CO`, the activity, negative = inhibition is -2.46% [at 25.6 µM].
With `Cn1c(=O)c2[nH]c([C@@H]3CC(=O)C[C@H](c4nc5c([nH]4)c(=O)n(C)c(=O)n5C)N3)nc2n(C)c1=O`, the activity, negative = inhibition is -18.2% [at 2.29 µM].
Regarding `C/C(C[n+]1ccccc1)=N\N=C(N)N`, the activity, negative = inhibition was -9.68% [at 11.4 µM].
In the case of `Cc1ccc(OCC(O)Cn2c3ccccc3c3ccccc32)cc1` (stereo not given), the AC50 is 1410 nM (active).
On the same count and under the same terms, with `Cc1oc(-c2ccccc2)cc1C(=O)Nc1ccc(N(C)C)cc1` the figure was 1410 nM (active); with `Cc1cccc(-n2nc([N+](=O)[O-])c(=NCc3cccnc3)n2O)c1`, 2000 nM (active); with `Cc1c(NC(=O)CSc2nnc3c4ccccc4n(CCc4ccccc4)c3n2)c(=O)n(-c2ccccc2)n1C`, “inactive”.
On the same count and under the same terms, then `O=C(O)CP(=O)(O)O`, with “inactive”; and `CC(=O)NCCNc1ncnc2ccc(-c3ccccc3C(F)(F)F)cc12`, with 10000 nM (active).
For `CCCCCCCCCCCCCCCCCCOC[C@@H](COP(=O)([O-])OCC[N+](C)(C)C)OC`, the AC50 entry is “inactive”.
Regarding `O=c1c(Cl)c(N2CCN(S(=O)(=O)c3ccc(F)cc3)CC2)cnn1-c1cccc(Cl)c1`, the AC50 result is “inactive”.
Take `O=C(O)CCSc1ncnc2nc[nH]c12`: the activity, negative = inhibition is -3.4% [at 11.4 µM].
In the case of `Cc1cc(Nc2ccc(Cl)cc2)nc(N)n1`, the AC50 was 10000 nM (active).
For the compound `OCCN1CCN(c2nc(N3CCCCC3)nc(N3CCCCC3)n2)CC1`, the AC50 entry was “inactive”.
`C/C(CCN1CCc2nc(-c3ccccc3)c(-c3ccccc3)cc2C1)=N\OC[C@@H](O)COCc1ccco1`: the activity, negative = inhibition is -6.41% [at 11.4 µM].
`CS(=O)(=O)c1nc(-c2ccccc2)cc(-c2ccccc2)c1C#N`: the half-maximal activity concentration (AC50) is 891 nM (active).
As to `CCOC(=O)N1CCN(C(=O)c2ccc3nc(N4CCC(C)CC4)sc3c2)CC1`, the AC50 entry was “inactive”.
In the case of `CCOCC(=O)Nc1cc(-c2cn3cccnc3n2)ccc1C`, the half-maximal activity concentration (AC50) was 50.1 nM (active).
In the case of `Cc1ccc(C(=O)Nc2nc3ccccc3n3nnnc23)cc1`, the AC50 is 2510 nM (active).
With `CCN1C(=O)C=CC1=O`, the AC50 entry is “inactive”.
Consider `CC1CCCC(C)N1C(=O)c1cc(-c2ccc(Cl)c(Cl)c2)on1` (stereo not given), for which the half-maximal activity concentration (AC50) is 5010 nM (active).
With `Cc1noc(C)c1-c1nc(Nc2ccccc2)c2ccccc2n1`, the AC50 was 251 nM (active).
Regarding `CC(C)=CCC/C(C)=C/CO/N=C1/C[C@@H](O)[C@@H](O)[C@@H]2[C@H]3C(=O)N(c4ccc(F)cc4F)C(=O)[C@@H]3CC[C@H]12`, the activity, negative = inhibition is -0.361% [at 11.4 µM].
As to `N[C@@H](CSC(=O)c1ccccc1)C(=O)O`, the activity, negative = inhibition is -14.7% [at 11.4 µM].
Take `CCn1c(SC)nnc1C1CCN(S(=O)(=O)c2ccc(OC)cc2)CC1`: the AC50 result is “inactive”.
In the case of `NCCCCN`, the AC50 result is “inactive”.
With `COc1ccc(Oc2ncc3nc(-c4cccc(C#N)c4)c(=O)n(Cc4cccc(OC)c4)c3n2)cc1`, the AC50 result was “inactive”.
As for `COc1ccc(OC)c(C(=O)CN2C(=O)NC(C)(c3ccccc3)C2=O)c1` (stereo not given), the AC50 entry was “inactive”.
`N=C(N)SCc1cccc2c(=O)cc(-c3ccccc3)oc12`: the AC50 is 126 nM (active).
On the same count and under the same terms, then `Cn1c(C(=O)Nc2ccccc2)cc2sccc21`, with 8910 nM (active); and `N#Cc1cccc(-c2nc3cnc(N4CCNCC4)nc3n(C3CC3)c2=O)c1`, with 5010 nM (active).
Take `CCN(CC)CCNc1ccc(CO)c2sc3ccccc3c(=O)c12`: the AC50 is 126 nM (active).
For `CC(C)c1ccc(Cn2ccc3c4c(N)nc(NC5CC5)nc4ccc32)cc1`, the AC50 was 1580 nM (active).
With `Cc1ccc2c(c1)N(CC(=O)NC1CCCc3ccccc31)C(=O)CO2` (stereo not given), the AC50 entry was “inactive”.
On the same count and under the same terms, with `CN(C)Cc1ccccc1-c1nc(NCc2ccccc2)c2ccccc2n1` the figure was 1260 nM (active); with `CSc1nc(Oc2ccc(F)cc2)c2ccccc2n1`, 794 nM (active).
Consider `COc1ccc(NC(=O)N2CCCC3(CCN(C(=O)c4ccc(OC)cc4)CC3)C2)cc1`, for which the AC50 result is “inactive”.
On the same count and under the same terms, then `Cc1cccc(NC(=S)NC(=O)c2cccs2)n1`, with 794 nM (active).
Same read-out and setting: with `Cc1ccsc1-c1nc(-c2ccccc2)c(-c2ccccc2)[nH]1` the figure was 1120 nM (active).
Regarding `CC(C)CC(=O)N1CCC(N2CCN(c3ccccc3)CC2)CC1`, the AC50 result was “inactive”.
Turning to `COCCn1c(=O)c(-c2cccs2)nc2cnc(OC)nc21`, the AC50 was 2510 nM (active).
Still for that read-out and setting: then `Cc1n[nH]c(C)c1S(=O)(=O)N1CCOCC1`, with “inactive”; and `CC(C)c1cccc2nc3c(c([Si](C)(C)C)c12)Cn1c-3cccc1=O`, with 15800 nM (active); and `OC(CCN1CCCCC1)(c1ccccc1)c1ccccc1`, with “inactive”.
Consider `COc1ccccc1-c1cncnc1N(C)Cc1ccco1`, for which the AC50 was 15800 nM (active).
`Clc1ccc(-c2noc(CN3CCCCC3)n2)cc1`: the half-maximal activity concentration (AC50) was 631 nM (active).
Regarding `Cc1cccc(Oc2ncnc3onc(C)c23)c1C`, the half-maximal activity concentration (AC50) was 17800 nM (active).
Take `CS(=O)(=O)Nc1ccc(S(=O)(=O)N2CCOCC2)cc1`: the AC50 entry is “inactive”.
On to `Cc1cc(C)c(-c2cc([C@H](C)O/N=C3/[C@H]4OC4[C@@H](O)[C@H]4[C@H]3CCn3c(=O)n(-c5ccccc5)c(=O)n34)on2)c(C)c1` (stereo not given in full), for which the activity, negative = inhibition was -8.09% [at 11.4 µM].
On to `O=C(c1csnn1)N1CCC2(CC1)CN(c1ccncc1)C2`, for which the AC50 entry is “inactive”.
For the compound `O=C(Nc1cc(C(F)(F)F)ccc1-n1cncn1)c1ccc(Br)cc1`, the AC50 was 562 nM (active).
In the case of `C[C@]1(C2CCCC2)Cc2cc(OCC(=O)O)c(Cl)c(Cl)c2C1=O`, the AC50 result was “inactive”.
With `CCN(CC)N=Nc1[nH]nc2nc(C)cc(C)c12`, the AC50 was 2510 nM (active).
Take `CO/N=C(\C(=O)N[C@@H]1C(=O)N2C(C(=O)O)=C(COC(C)=O)CS[C@@H]12)c1csc(N)n1`: the AC50 result was “inactive”.
As for `Cc1cc(F)ccc1S(=O)(=O)Nc1ccccc1C(=O)Nc1ccccc1N1CCOCC1`, the AC50 entry was “inactive”.
Turning to `CC(C)NC(=O)N1CCC2(CC1)CCN(C(=O)c1cccc(F)c1)CC2`, the AC50 result was “inactive”.
As to `O=c1c(-c2ccc(F)cc2)nc2cnc(N3CCNCC3)nc2n1C1CC1`, the AC50 is 2510 nM (active).
For the compound `CC(C)CO/N=C1/C[C@@H](O)[C@@H](O)[C@@H]2[C@@H]3C(=O)N([C@@H](C)c4ccccc4)C(=O)[C@H]3CC[C@@H]12`, the activity, negative = inhibition is -9.02% [at 11.4 µM].
Consider `Cc1nn(-c2ccccc2)c(N2CCCCC2)c1/C=N/O`, for which the half-maximal activity concentration (AC50) was 1580 nM (active).
Take `Cc1ccc(OCc2ccc(C(=O)Nc3nccs3)o2)cc1C`: the AC50 was 631 nM (active).
In the case of `NCCC(=O)O`, the AC50 result was “inactive”.
As for `COc1ccc(C(=O)N2CCC3(CCCN(CC(C)C)C3)CC2)cc1`, the AC50 result was “inactive”.
On the same count and under the same terms, then `CNC(=O)NC(=O)CSc1nnc(-c2ccco2)n1Cc1ccccc1`, with “inactive”; and `Cc1ccc(Sc2c([N+](=O)[O-])ncn2C)cc1`, with “inactive”.
For `COCCn1c(=O)c(-c2cccs2)nc2cnc(Oc3ccccc3)nc21`, the AC50 is 2000 nM (active).
Regarding `CCOC(=O)Cn1nnc2c(sc3nc4c(c(-c5ccc(Cl)cc5)c32)CCC4)c1=O`, the AC50 was 3160 nM (active).
With `CN(C)Cc1ccccc1-c1cncnc1NCc1cccs1`, the AC50 was 25100 nM (active).
With `CCOC(=O)C(C)Sc1nnc(CNC(=O)c2ccc(OC)cc2)n1C1CCCCC1` (stereo not given), the AC50 result is “inactive”.
Still for that read-out and setting: then `CS(=O)(=O)Nc1cccc(-c2nc(NCc3cccs3)c3ccccc3n2)c1`, with 1000 nM (active).
Turning to `COc1ccc(Cc2nc3ccc(S(=O)(=O)N4CCOCC4)cc3[nH]2)cc1OC`, the AC50 result is “inactive”.
In the case of `CCc1c2c(nc3cccc(SC)c13)COC2`, the AC50 is 2510 nM (active).
For the compound `Cc1cc(SC(C)C(=O)Nc2c(C)n(C)n(-c3ccccc3)c2=O)nc2ccccc12` (stereo not given), the AC50 is 1000 nM (active).
For `C[C@@H](O)[C@H]1C(=O)N2C(C(=O)O)=C(S[C@@H]3CN[C@H](C(=O)N(C)C)C3)[C@H](C)[C@H]12`, the AC50 result is “inactive”.
For `COc1cc2nc(N3CCN(C(=O)c4ccco4)CC3)nc(N)c2cc1OC`, the AC50 entry is “inactive”.
With `Nc1ccccc1S(N)(=O)=O`, the AC50 result is “inactive”.
With `CC(=O)Nc1ccc(S(=O)(=O)N=S(C)C)cc1`, the AC50 entry was “inactive”.
As for `Cn1c(=O)c(-c2ccccc2)nc2cncnc21`, the concentration at half-maximal activity (AC50) is 631 nM (active).
For `NCCC(=O)NCCc1cnc[nH]1`, the AC50 result was “inactive”.
`C[C@H](NC(=O)/C(C#N)=C/c1ccc(O)c(O)c1)c1ccccc1`: the AC50 is 15800 nM (active).
With `CCN(CC)S(=O)(=O)c1ccc2c(c1)nc(SCC(=O)N1CCOCC1)n2-c1ccccc1OC`, the AC50 entry was “inactive”.
On to `NC(=O)c1ccccc1-c1nc(-n2ccnc2)c2ccccc2n1`, for which the AC50 was 2510 nM (active).
`CC(=O)Nc1ccc(S(=O)(=O)NC2(C(F)(F)F)NC(=O)N(c3ccc(Cl)cc3)C2=O)cc1` (stereo not given): the AC50 result is “inactive”.
On to `Cc1cc(N(CN2CCCC2=O)C(=O)c2ccc(F)cc2)no1`, for which the AC50 entry was “inactive”.
For `CC(Oc1ccc(Cl)cc1)c1ccnn1S(=O)(=O)c1ccccc1` (stereo not given), the AC50 was 15800 nM (active).
As for `NNC(=O)CCc1ccc2ccc3ccccc3c2c1`, the half-maximal activity concentration (AC50) was 31.6 nM (active).
On to `Clc1ccc2[nH]cc(-c3nnnn3-c3ccccc3)c2c1`, for which the AC50 was 7940 nM (active).
Turning to `Nc1ncnc2nc(N3CCN(CCO)CC3)[nH]c12`, the activity, negative = inhibition was -1.17% [at 2.29 µM].
As to `C/C(CCN1CCCc2nc(C)c(C)cc21)=N\OC[C@@H](O)[C@@H]1O[C@@H]2OC(C)(C)O[C@@H]2[C@H]1O`, the activity, negative = inhibition is 1.1% [at 11.4 µM].
On to `CCC(C)NC(=O)CCS(=O)(=O)c1ccc(Br)s1` (stereo not given), for which the AC50 entry is “inactive”.
For `O=C1Nc2ccccc2Nc2ncccc21`, the AC50 is 2240 nM (active).

The record behind these values is PubChem BioAssay AID1851 (National Center for Advancing Translational Sciences (NCATS), 2009).
